According to paper PMC5700166:
Residue numbers refer to the chain shown, from its start.

Key:
Assay in all cases: protein-binding microarray (PBM); PBM: ~300 nM protein, 6 mM HEPES pH 7.8, 80 mM KCl, 0.5 mM EDTA, 0.5 mM EGTA, 6% glycerol, 35 ng/ul poly-dIdC, 1% milk, 1 h, room temperature; Ap Aiptasia and Nv Nematostella (sea anemones) / Co Capsaspora / Aq Amphimedon (sponge) / Dm Drosophila / Hu human; RHD is the Rel homology domain; high values mean tight binding
Settings in all cases: dsDNA, one strand shown
GST-Ap-NF-kB RHD = molecular target: T1, GST-Ap-NF-kB RHD (Exaiptasia pallida (Aiptasia), UniProt A0A913YAJ5 2-422)
T1 sequence: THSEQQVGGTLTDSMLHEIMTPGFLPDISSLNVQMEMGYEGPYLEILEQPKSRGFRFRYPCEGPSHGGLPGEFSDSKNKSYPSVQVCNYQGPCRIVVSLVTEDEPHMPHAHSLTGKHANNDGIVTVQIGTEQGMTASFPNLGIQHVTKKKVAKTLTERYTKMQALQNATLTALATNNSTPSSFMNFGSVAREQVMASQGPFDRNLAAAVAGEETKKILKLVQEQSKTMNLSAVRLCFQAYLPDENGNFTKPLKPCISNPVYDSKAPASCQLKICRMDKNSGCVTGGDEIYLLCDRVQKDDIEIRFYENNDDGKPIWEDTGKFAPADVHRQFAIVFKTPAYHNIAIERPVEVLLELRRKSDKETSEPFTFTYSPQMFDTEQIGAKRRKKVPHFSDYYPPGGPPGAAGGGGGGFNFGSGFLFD

[1] = molecular target: T2, GST-Nv-NF-kB (Cys allele) (Nematostella vectensis, UniProt E5G601 2-411)
T2 sequence: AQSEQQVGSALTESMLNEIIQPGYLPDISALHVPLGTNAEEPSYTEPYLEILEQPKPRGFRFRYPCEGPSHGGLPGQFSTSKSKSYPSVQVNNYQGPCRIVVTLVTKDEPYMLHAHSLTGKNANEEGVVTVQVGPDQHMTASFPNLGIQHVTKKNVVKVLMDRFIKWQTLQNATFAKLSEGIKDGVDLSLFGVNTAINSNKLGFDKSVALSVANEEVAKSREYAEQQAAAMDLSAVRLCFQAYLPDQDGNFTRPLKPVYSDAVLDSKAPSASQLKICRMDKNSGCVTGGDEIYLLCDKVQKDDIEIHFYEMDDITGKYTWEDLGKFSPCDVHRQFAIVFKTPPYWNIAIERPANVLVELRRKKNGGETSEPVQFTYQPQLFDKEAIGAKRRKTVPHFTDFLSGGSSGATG

[2] = molecular target: T3, GST-Nv-NF-kB (Ser allele) (Nematostella vectensis, UniProt A7UNT2 2-411)
T3 sequence: T2 sequence with Q21R, C66S, S207N, E215Q, V217A, E225K, A268E, D399E

GST-Co-NF-kB = molecular target: T4, GST-Co-NF-kB (Capsaspora owczarzaki, UniProt F1ARL5 200-546)
T4 sequence: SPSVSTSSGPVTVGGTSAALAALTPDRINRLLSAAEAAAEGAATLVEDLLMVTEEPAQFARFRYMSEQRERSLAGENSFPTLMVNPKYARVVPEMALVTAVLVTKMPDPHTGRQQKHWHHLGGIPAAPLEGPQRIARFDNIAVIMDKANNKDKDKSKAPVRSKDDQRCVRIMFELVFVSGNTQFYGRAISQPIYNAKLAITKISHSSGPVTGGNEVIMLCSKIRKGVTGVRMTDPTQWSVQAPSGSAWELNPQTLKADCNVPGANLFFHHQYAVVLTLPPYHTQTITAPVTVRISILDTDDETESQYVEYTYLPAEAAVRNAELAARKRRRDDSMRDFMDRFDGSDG

GST-Dm-Relish = molecular target: T5, GST-Dm-Relish (Drosophila melanogaster, UniProt Q94527 99-473)
T5 sequence: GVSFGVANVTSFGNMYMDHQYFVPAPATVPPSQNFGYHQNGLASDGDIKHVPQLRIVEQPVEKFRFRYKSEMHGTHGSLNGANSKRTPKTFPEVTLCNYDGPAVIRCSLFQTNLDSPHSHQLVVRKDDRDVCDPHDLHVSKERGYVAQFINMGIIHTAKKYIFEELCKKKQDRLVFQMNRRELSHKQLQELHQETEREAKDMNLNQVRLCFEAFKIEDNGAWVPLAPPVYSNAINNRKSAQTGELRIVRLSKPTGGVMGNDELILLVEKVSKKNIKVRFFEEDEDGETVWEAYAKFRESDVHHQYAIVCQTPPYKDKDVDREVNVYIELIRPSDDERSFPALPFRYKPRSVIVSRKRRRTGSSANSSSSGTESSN

GST-Aq-NF-kB = molecular target: T6, GST-Aq-NF-kB (Amphimedon queenslandica, UniProt A9Y5G7 2-389)
T6 sequence: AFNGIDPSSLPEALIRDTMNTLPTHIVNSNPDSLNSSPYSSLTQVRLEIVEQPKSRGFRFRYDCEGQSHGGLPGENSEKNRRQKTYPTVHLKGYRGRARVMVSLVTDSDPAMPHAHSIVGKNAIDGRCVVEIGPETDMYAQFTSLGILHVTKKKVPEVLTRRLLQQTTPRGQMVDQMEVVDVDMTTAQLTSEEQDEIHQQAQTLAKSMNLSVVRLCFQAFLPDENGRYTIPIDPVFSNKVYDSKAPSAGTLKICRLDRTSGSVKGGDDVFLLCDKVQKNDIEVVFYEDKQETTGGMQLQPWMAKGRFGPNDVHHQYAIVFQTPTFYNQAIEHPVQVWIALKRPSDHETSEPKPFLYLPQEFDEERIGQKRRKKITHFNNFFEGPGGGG

GST-Hu-p50 = GST-Hu-p50 (Homo sapiens, UniProt P19838 7-356)
GST-Hu-p50, sequence (P19838 7-356): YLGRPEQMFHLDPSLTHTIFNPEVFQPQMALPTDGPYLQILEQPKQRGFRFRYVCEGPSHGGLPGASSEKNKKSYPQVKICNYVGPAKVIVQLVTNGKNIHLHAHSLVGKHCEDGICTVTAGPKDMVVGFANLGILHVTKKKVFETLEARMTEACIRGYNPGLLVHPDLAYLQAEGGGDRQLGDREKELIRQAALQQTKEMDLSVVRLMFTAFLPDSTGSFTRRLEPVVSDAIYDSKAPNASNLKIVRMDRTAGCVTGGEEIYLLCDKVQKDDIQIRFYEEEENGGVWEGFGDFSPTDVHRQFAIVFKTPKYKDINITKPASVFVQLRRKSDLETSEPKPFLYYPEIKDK

| Sequence | binding signal (GST-Ap-NF-kB RHD) [z-score] | binding signal [1] [z-score] | binding signal [2] [z-score] | binding signal (GST-Co-NF-kB) [z-score] | binding signal (GST-Dm-Relish) [z-score] | binding signal (GST-Aq-NF-kB) [z-score] | binding signal (GST-Hu-p50) [z-score] |
| --- | --- | --- | --- | --- | --- | --- | --- |
| CCGATTAACATCAGGGAATGTTATGATGTTAATCGGGTCTTGATTCGCTTGACGCTGCTG | 2.55 | 4.38 | 3.78 | 2.75 | 1.85 | 5.04 | 3.32 |
| CCGATTAACATCAAGTTCCCCCATGATGTTAATCGGGTCTTGATTCGCTTGACGCTGCTG | 7.14 | 6.4 | 6.97 | 10.1 | 4.93 | 5.56 | 6.24 |
| CCGATTAACATCAAGTATTCCCCTGATGTTAATCGGGTCTTGATTCGCTTGACGCTGCTG | 8.17 | 9.28 | 8.86 | 7.58 | 7.14 | 6.74 | 5.87 |
| CCGATTAACATCAAGAAATTCCCTGATGTTAATCGGGTCTTGATTCGCTTGACGCTGCTG | 5.84 | 8.19 | 8.01 | 4.57 | 5.32 | 6.81 | 5.84 |
| CCGATTAACATCAAAAACTCCCCTGATGTTAATCGGGTCTTGATTCGCTTGACGCTGCTG | 9.29 | 8.96 | 9.57 | 6.91 | 8.62 | 8.06 | 6.46 |
| CCGATTAACATCAAGGTATTCCCTGATGTTAATCGGGTCTTGATTCGCTTGACGCTGCTG | 4.4 | 3.82 | 3.75 | 3.21 | 6.27 | 5.39 | 2.26 |
